Data reported in PubChem BioAssay (NCI).
This is part of a sample that, as a whole, favours compounds with a hit. Of some 83,000 tested, about 20% had one in any assay.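 Note: values are percent growth. 100 is the growth of untreated cells, values between 100 and 0 indicate rising inhibition; between -100 and 0 indicates cell death.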 A number with no mark means an inactive call. The source made the active and inactive calls. Rule for the calls: active = growth percent below 10; inactive = the rest.

What was measured:
Experiment in all cases: NCI-60 one-dose screen, 48 h (100 = growth as untreated, 0 = no growth, -100 = all killed)
Conditions in all cases: 10 µM unless noted
SR leukemia = tested on: SR leukemia
RPMI-8226 leukemia = tested on: RPMI-8226 leukemia
OVCAR-5 ovarian = tested on: OVCAR-5 ovarian
OVCAR-4 ovarian = tested on: OVCAR-4 ovarian
SK-OV-3 ovarian = tested on: SK-OV-3 ovarian
IGROV1 ovarian = tested on: IGROV1 ovarian
OVCAR-3 ovarian = tested on: OVCAR-3 ovarian
NCI/ADR-RES ovarian = tested on: NCI/ADR-RES ovarian
OVCAR-8 ovarian = tested on: OVCAR-8 ovarian
HS 578T breast = tested on: HS 578T breast

Row | Compound | growth (SR leukemia) | growth (RPMI-8226 leukemia) | growth (OVCAR-5 ovarian) [%] | growth (OVCAR-4 ovarian) | growth (SK-OV-3 ovarian) | growth (IGROV1 ovarian) [%] | growth (OVCAR-3 ovarian) | growth (NCI/ADR-RES ovarian) | growth (OVCAR-8 ovarian) [%] | growth (HS 578T breast) [%]
1 | Nc1c(C(=O)Nc2cccc(Br)c2)sc2nc3c(cc12)C(=O)CCC3 | 13.7% | 38.3% | 59.3 | 77.2% | 5.74% (active) | 44 | 5.48% (active) | 26.9% |  | 
2 | COc1ccc(CCN2C(=O)C(C)(C)SC2=S)cc1OC | 103% |  | 104 | 96.6% | 108% | 94.4 | 107% | 100% | 102 | 107
3 | Cc1ccc(NC2CC(=O)N(c3c(C)cc(C)cc3C)C2=O)c(C)c1 (stereo unspecified) | 95.3% |  | 104 | 98.6% | 121% | 93.9 | 115% | 106% | 107 | 104
4 | COc1cc(-c2cc(-c3nc4cc(Cl)c(Cl)cc4[nH]3)[nH]n2)cc(OC)c1OC | 54.5% | -7.57% (active) | 101 | 52.5% | 104% | 87.2 | 52.2% | 39.1% |  | 
5 | COc1ccc(-c2nc3ccccn3c2-c2nc3ccc(Cl)cc3[nH]2)cc1 | 70.3% | 43.7% | 102 | 86% | 107% | 102 | 73.9% | 90.3% |  | 93.6
6 | O=c1c2sc3ncc(Br)cc3c2ncn1-c1cccc(Cl)c1 | 76.6% | 75.1% | 94.6 | -25.9% (active) |  | 83.9 |  | 80.8% |  | 
7 | COc1cc(-c2cc(-c3nc4ccccc4[nH]3)[nH]n2)cc(OC)c1OC | 11.1% | -24.9% (active) | 93.9 | 44.3% | 42.4% | 47.4 | 33.8% | 36.2% |  | 
8 | CCCCCCCCNc1cccc2c1C(=O)c1ccccc1C2=O | 108% | 105% |  | 103% | 108% | 105 | 92.6% | 112% | 111 | 95.7
9 | Fc1ccc2nc(-c3cc(-c4ccc5c(c4)OCO5)n[nH]3)[nH]c2c1 | 10% | 10.3% | 84.3 | 57.2% | 70.3% | 62.3 | 5.87% (active) | 42.4% |  | 78.2
10 | COc1ccc2c(c1)C/C(=C\c1cc(-c3ccc4c(c3)OCO4)n[nH]1)C2=O | 73.7% | 45.8% | 98.3 | 90.9% | 95.6% | 99.1 | 71.3% | 109% |  | 99.4
11 | O=C1NC(=Nc2ccc(S(=O)(=O)Nc3nccs3)cc2)S/C1=C\c1coc2ccccc2c1=O | 88.9% | 101% | 121 | 102% | 91.5% | 98.1 | 117% |  |  | 90.8
12 | COc1cc2ncnc(Nc3ccc(OCc4cccc(F)c4)c(Cl)c3)c2cc1NC(=O)C1CCCC1 | 91% | 89.9% |  | 100% | 13% | 52.2 | 77.9% | 71.6% | 76.9 | 91.8
13 | COc1ccc2nc(-c3cc(-c4cc(OC)c(OC)c(OC)c4)n[nH]3)[nH]c2c1 | 13.8% | -50.6% (active) | 58.8 | -21.9% (active) | 33.8% | 18.7 | -29% (active) | -0.97% (active) |  | 
14 | CC1(c2ccccc2)OC1C(=O)O (stereo unspecified) | 101% | 108% |  | 112% | 117% | 96.8 | 103% | 94.5% | 107 | 109
15 | CCc1ccc(-c2ccc(Nc3ccccc3)nn2)cc1S(N)(=O)=O | 9.58% (active) | 27.8% | 93 | 87.1% |  | 106 | 63.8% |  |  | 84.1
16 | c1ccc2[nH]c(-c3cc(-c4ccc5c(c4)OCO5)n[nH]3)nc2c1 | 28% | 7.45% (active) | 86.4 | 60.5% | 76.9% | 56.6 | 40.8% | 59.6% |  | 
17 | Cc1cc(C)n(Cc2cc(C(C)(C)C)cc(C(C)(C)C)c2)c(=O)c1C#N | 84% | 93.7% |  | 90.4% | 87% |  | 106% | 96.7% | 93.4 | 81.6
18 | Cn1cc(-c2nc(-c3c[nH]c4ncccc34)cs2)c2ccccc21 | 40% | 64% |  |  | 95.5% | 51 | 77.7% | 74.4% | 101 | 103
19 | Cc1cc(N=O)cc(C(C)(C)C)c1O | 98.9% |  | 108 | 97.7% | 75.8% | 98.6 | 105% | 99.3% | 103 | 90.8
20 | O=c1c(CNc2ccc(S(=O)(=O)Nc3nccs3)cc2)coc2ccccc12 | 94.7% | 92.1% | 92.8 | 99.9% | 102% | 101 | 110% | 102% |  | 
21 | COc1cccc(NC(=O)c2sc3nc4c(cc3c2N)C(=O)CCC4)c1 | 3.01% (active) | 0.464% (active) | 50 | 58.9% | -2.7% (active) | 49.2 | -2.17% (active) | -31.2% (active) |  | 
22 | O=C(O)c1cccc2c1Cc1cc([N+](=O)[O-])ccc1-2 | 89% | 100% |  |  |  | 92.3 | 115% |  | 108 | 95
23 | COc1ccc2c(c1)C/C(=C\c1cc(-c3cc(OC)c(OC)c(OC)c3)n[nH]1)C2=O | 57.8% | 52.8% | 97.5 | 82.2% | 102% | 106 | 93.6% | 83.4% |  | 91.8
24 | COc1cc(-c2cc(-c3nc4ccc(F)cc4[nH]3)[nH]n2)cc(OC)c1OC | 12.6% | -37.3% (active) | 88.5 | -2.29% (active) | 13.3% |  | 24% | -6.05% (active) |  | 
